# VACV Venus inh – inhibitors of vaccinia virus (Venus reporter); Vaccinia virus Venus reporter expression, fluorescence; Potency, µM (titrated, usually from 36.5 µM), most hits filed as inhibitors; 330,000 tested, 0.46% active; AID 720580; calls by dose curve; tested in A549 cells; further: nearly all actives have a fitted effect of over 30% in size
# Vaccinia mCherry – inhibitors of vaccinia virus infection (mCherry reporter signal) | AID 720579 | Potency, µM (top dose mostly 36.5 µM), usual class: inhibitors | 310,000 tested, 0.63% active | Vaccinia virus mCherry reporter infection, fluorescence; calls by dose curve; tested in A549 cells; further: nearly all actives have a fitted effect of over 35% in size
# FMDV antiviral – antivirals against foot and mouth disease virus. Potency, µM (series often up to 57.9 µM), usual class: inhibitors. AID 1159524. FMDV antiviral cell-based qHTS. 410,000 tested, 1.2% active; calls by dose curve; tested in HEK293T cells; further: read-out not given here; nearly all actives have a fitted effect of over 45% in size
# HCV inh – HCV inhibition; Huh7.5.1 HCVcc-Cre infection, luciferase reporter, 44 h; Potency, µM (doses to about 41.8 µM), actives largely listed as inhibitors; 340,000 tested, 3.4% active; active means well fitted inhibition curve with a large enough effect; inconclusive means small, poorly fitted or top-dose-only effect, or another doubt; inactive means no such curve, though single readings can be large or run the other way
#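 Antiviral activity was scored by luciferase reporter output from cells infected with HCVcc-Cre (~0.5 moi) in presence of compound, 44 h infection period, cells seeded 1,000/well 4 h prior.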
# HCMV antiviral – blocks human cytomegalovirus replication | HFF cells, HCMV-luciferase reporter, 72 h; stronger effect = lower value | activity change, negative = inhibition, % at 57.5 µM | 410,000 tested, 4.5% active | AID 1259415; in the data active means activity change below about -60%; inconclusive means no clear call, values can overlap the other calls; inactive means above about -39%
#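 Two compound doses tested in HFFs infected with HCMV-luciferase, MOI 1 PFU/cell, 72 h at 37C. Lysate luminescence read with OneGlo; data normalized against buffer-only and 10uM Salinomycin inhibitor controls.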
# Numbers stand for hits; – = inactive; ? = inconclusive; · = not tested or not shown; + = active, no number; [ ] = remark or other dose. Most compounds without a hit are left out; they make up all but 7.3% or so of the library.
SMILES,VACV Venus inh,Vaccinia mCherry,FMDV antiviral,HCV inh,HCMV antiviral
Cc1ccccc1Cn1c(=O)n(-c2ccc(Cl)cc2)c(=O)c2c3c(sc21)CCCC3,–,–,–,·,–
Cc1ccc(-c2csc(N3CCC(C(N)=O)CC3)n2)cc1,·,·,–,·,–
Cc1noc(C)c1-c1cncnc1NCc1ccccc1,·,·,–,·,·
FC(F)(F)c1cnc(-c2cc3c(c(OCC4CCCO4)c2)OCCN(Cc2cccn2-c2nccs2)C3)c(Cl)c1 (configuration not stated),–,–,–,·,·
CC(O)CNCCCOc1ccc(Cl)cc1C(C)(C)C (configuration not stated),–,–,–,11µM,–
Cn1cc(C(=O)NCCc2ccc(Cl)cc2)c(=O)c2cc(S(=O)(=O)N3CCOCC3)ccc21,–,–,–,·,–
CN(C)CCCN(C(=O)c1ccc(S(=O)(=O)N2CCc3ccccc32)cc1)c1nc2ccc(Cl)cc2s1,–,–,–,·,–
O=[N+]([O-])c1ccc2c(c1)ncn2-c1ccccc1,–,–,–,?,-70
Cc1c(N=C2N=C(NC(=O)c3ccc(F)cc3)c3ccccc32)c(=O)n(-c2ccccc2)n1C,–,–,28µM,–,–
Cc1ccc(OCCSc2nc3ccccc3n2CC(=O)N2CCOCC2)cc1,–,–,–,·,–
COc1ccc(-c2nc3cnc(OC)nc3n(Cc3cccc(OC)c3)c2=O)cc1,·,·,–,·,·
O=C(Nc1ccc(S(=O)(=O)N2CCCCC2)cc1)c1ccc(CN2CCOCC2)cc1,?,–,·,2.8µM,·
O=C(Nc1ccncc1)C1CCN(S(=O)(=O)c2cccc(C(F)(F)F)c2)CC1,·,·,–,–,–
Cc1nc2nc(NCc3ccc(Br)cc3)[nH]n2c(=O)c1Cc1ccccc1,–,–,–,·,–
COC(=O)C1=C(c2ccccc2)C[C@@H]2CC[C@H]1N2C(=O)N1CCOCC1,–,–,–,–,–
Cc1occc1C(=O)Nc1cccc(-c2nc(CNC(=O)c3ccc4ccccc4n3)c(C)o2)c1,–,–,–,·,·
CC(=O)C1=CCN(C)CC1,·,·,·,·,–
COc1cc(/C=N\Nc2ccc([N+](=O)[O-])cc2)ccc1OCC(=O)Nc1ccc(C)c(C)c1,–,·,–,–,-72
CCC(Oc1ccc(F)cc1)C(=O)Nc1cc(-c2ccc(C)cc2)no1 (configuration not stated),–,–,–,·,–
CCOc1cccc(C(=O)NC(=S)Nc2cccc(C)c2)c1,–,–,–,–,-99
CCc1ccc(NC(=O)COCc2cc(-c3ccc(F)cc3)on2)cc1,–,–,–,·,–
CCc1ccc(CNC(=O)C2CCCN(c3nn4cc(-c5ccc(F)cc5)nc4s3)C2)cc1 (configuration not stated),–,–,?,·,+
Cc1cc(C)c(C#N)c(SCc2cn3ccccc3n2)n1,–,–,–,?,-77
O=[N+]([O-])c1ccc(Cl)c(S(=O)(=O)/N=C(/c2ccccc2)N2CCOCC2)c1,–,?,–,–,-105
COc1ccc(CN2CCN(S(=O)(=O)c3ccc(NC(C)=O)cc3)CC2)cc1OC,–,–,·,–,?
SMILES,VACV Venus inh,Vaccinia mCherry,FMDV antiviral,HCV inh,HCMV antiviral
Cc1ccc(OCC(=O)c2cc(C)n(C3CC3)c2C)c([N+](=O)[O-])n1,–,–,–,–,-64.3
Fc1ccc(-c2cc3nc4c(c(N5CCOCC5)n3n2)CCCC4)cc1,–,–,·,?,–
COc1ccccc1C(=O)Nc1ccccc1C(=O)OCc1cc(=O)n2ccsc2n1,–,–,–,·,–
CCOc1ccccc1NC(=S)NC(=O)C1CC1,–,–,–,–,-63.6
COCc1cc(C)nc2c1C(=O)NC(c1ccc(F)cc1)N2Cc1ccccc1 (configuration not stated),–,–,–,·,–
COc1cc(NC(=O)OCc2ccccc2)c2ncccc2c1,–,–,–,14.1µM,–
Cc1ccccc1OCCn1cc(C(=O)c2ccco2)c2ccccc21,–,–,–,·,–
Cc1c(Cl)cccc1NC(=O)CC(c1ccc(F)cc1)N1Cc2ccccc2C1=O (configuration not stated),–,–,–,·,–
COc1ccc(C2CC(O)(c3ccccc3)Oc3cc(OC)ccc32)cc1 (configuration not stated),?,?,–,4.5µM,–
CCc1ccc2nc3c(c(C(=O)O)c2c1)CCC3,·,·,–,–,–
CC1SC(=S)N(c2ccc(N(C)C)cc2)C1=O (configuration not stated),–,11µM,–,?,-71
Cc1noc(C)c1CSCC(=O)Nc1cc(Cl)ccc1N1CCCCC1,–,–,–,10µM,–
COc1ccc(C(=O)n2nc(-c3ccco3)nc2NCc2cccs2)cc1OC,–,–,–,·,–
O=C(C[n+]1cccc2cc(Cl)ccc21)c1ccc(I)cc1,–,–,·,·,·
COc1cccc(NC(=O)CN(C)C(=O)c2cccc(S(=O)(=O)N3CCN(c4ccccc4)CC3)c2)c1,·,·,–,?,–
O=C(CCc1ccccc1)NNC(=O)COc1ccc(Br)cc1,–,–,–,11µM,–
COc1ccc(CCNC(=O)c2nc(SCc3ccc(F)cc3)ncc2Cl)cc1OC,–,–,?,·,?
CCC(=NCc1ccc(F)cc1)c1c(O)n(C)c(=O)n(C)c1=O,·,·,40µM,10µM,?
O=S(=O)(c1ccccc1)[C@@]1(c2ccc(Br)cc2)C[C@@H]2ON=C(c3cccc(Br)c3)[C@@H]2C1,–,–,–,–,–
COc1ccc(C2=CC(c3ccccc3Cl)n3nc(-c4ccc(C)cc4)nc3N2)cc1 (configuration not stated),–,–,–,·,–
CC(=O)N1c2c(cc(Br)cc2S(=O)(=O)N2CCN(c3cccc(Cl)c3)CC2)CC1C (configuration not stated),–,–,–,·,–
Cc1ccc2nc(N(Cc3cccnc3)C(=O)c3ccco3)sc2c1,–,–,–,·,–
CSc1ccccc1-n1nnnc1SCC(=O)Nc1ccccc1C,·,·,–,11µM,–
Cc1ccc(NC(=O)C2CCN(S(=O)(=O)c3cc([N+](=O)[O-])ccc3Cl)CC2)nc1,·,·,?,5µM,–
C/C=C/c1ccc(OCCCCN(C)Cc2ccccc2)c(OC)c1,·,·,–,11µM,–
SMILES,VACV Venus inh,Vaccinia mCherry,FMDV antiviral,HCV inh,HCMV antiviral
COc1ccc2[nH]cc(CCN=C(NC(=O)c3ccccc3F)Nc3nc(C)cc(C)n3)c2c1,–,–,–,·,-66
CCOC(=O)C1CCCN(C(=O)Cn2ncc3c(C)n(Cc4ccc(Cl)cc4)c(C)c3c2=O)C1 (configuration not stated),–,–,18µM,·,–
O=C(/C=C/c1cn(CC(O)CN2CCCCCC2)c2ccccc12)c1ccc(Br)cc1 (configuration not stated),–,–,–,·,–
COc1ccccc1NC(=O)NCc1ccccc1F,·,·,–,–,–
O=C1OC(c2ccc(O)cc2)(c2ccc(O)cc2)c2ccccc21,?,–,–,?,–
CCCC(=O)Nc1c(C(=O)N2CCN(c3ccccc3)CC2)oc2ccccc12,–,–,–,·,–
CC(C)c1ccc(/C=N/N2CCCCC2)cc1,–,–,–,–,-70.1
CCCNc1nc(Nc2ccc(C)cc2)nc(N2CCCC2)n1,·,·,–,10µM,·
O=C(O)c1cc(/C=C/c2ccc(N3CCOCC3)cc2)nc2ccccc12,–,–,10µM,–,–
